PMC4336329 (PLoS ONE, 2015)
The whole screen tested about 310,000 compounds, of which about 14,000 (4.5%) showed an effect of 50% or more. Effects have a minus sign here. The full list was thinned out, with strong results kept by preference.

molecular target: human ether-à-go-go-related gene (hERG) potassium channel (human, UniProt Q12809); assay: primary screen, population patch clamp on CHO cells stably expressing hERG; higher = less effect of the substance
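Further: peak tail current of the secondary pulse compared with the same well before compound.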

human ether-à-go-go-related gene (hERG) potassium channel, sequence (Q12809 whole entry, looked up): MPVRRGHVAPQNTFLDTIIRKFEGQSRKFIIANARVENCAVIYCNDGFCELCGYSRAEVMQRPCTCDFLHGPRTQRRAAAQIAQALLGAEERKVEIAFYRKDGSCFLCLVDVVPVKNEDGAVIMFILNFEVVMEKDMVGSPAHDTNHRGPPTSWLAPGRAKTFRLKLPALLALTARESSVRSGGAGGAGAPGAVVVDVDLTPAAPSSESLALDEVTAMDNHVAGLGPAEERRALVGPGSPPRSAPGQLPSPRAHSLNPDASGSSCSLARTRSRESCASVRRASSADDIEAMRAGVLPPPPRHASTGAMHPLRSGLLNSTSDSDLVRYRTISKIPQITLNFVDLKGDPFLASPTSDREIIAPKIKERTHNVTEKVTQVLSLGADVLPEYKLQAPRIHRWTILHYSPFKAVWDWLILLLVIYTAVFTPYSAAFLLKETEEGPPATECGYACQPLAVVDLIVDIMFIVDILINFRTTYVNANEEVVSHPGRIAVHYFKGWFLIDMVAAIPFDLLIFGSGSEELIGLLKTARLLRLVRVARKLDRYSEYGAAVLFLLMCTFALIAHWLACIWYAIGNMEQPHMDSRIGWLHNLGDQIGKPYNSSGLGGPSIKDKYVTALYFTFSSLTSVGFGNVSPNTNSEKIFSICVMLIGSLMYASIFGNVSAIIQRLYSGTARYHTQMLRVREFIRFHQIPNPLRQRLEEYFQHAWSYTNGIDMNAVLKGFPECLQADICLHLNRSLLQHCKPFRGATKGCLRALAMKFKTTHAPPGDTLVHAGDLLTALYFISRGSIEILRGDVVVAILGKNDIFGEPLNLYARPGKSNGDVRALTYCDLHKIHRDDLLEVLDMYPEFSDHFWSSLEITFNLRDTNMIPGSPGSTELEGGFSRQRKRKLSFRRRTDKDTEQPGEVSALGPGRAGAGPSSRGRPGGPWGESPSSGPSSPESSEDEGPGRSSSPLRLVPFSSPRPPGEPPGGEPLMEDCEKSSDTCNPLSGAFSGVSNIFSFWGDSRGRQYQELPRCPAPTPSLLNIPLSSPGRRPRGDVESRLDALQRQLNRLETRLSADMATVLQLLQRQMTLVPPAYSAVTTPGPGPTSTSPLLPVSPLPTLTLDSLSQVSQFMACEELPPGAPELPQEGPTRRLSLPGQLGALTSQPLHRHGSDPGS

| SMILES | hERG current change (%, negative = inhibition) at 10uM [%] |
| --- | --- |
| CCCCn1c(N)c(N(CC(C)C)C(=O)c2cccc(S(=O)(=O)N3CC(C)OC(C)C3)c2)c(=O)[nH]c1=O (stereo not shown) | 21.6 |
| CN(Cc1ccccc1)C1CCCN(C(=O)c2ccc(Cl)s2)C1 (stereo not shown) | -30.4 |
| CCc1cccc(NC(=O)C2CC2c2ccccc2)c1 (stereo not shown) | 14.5 |
| CN(CCOc1ccccc1)CC(O)COc1ccccc1 (stereo not shown) | 10.8 |
| COc1ccc(N(C(=O)c2snc(C(N)=O)c2N)C(C(=O)NC2CCCC2)c2ccc(OC)c(OC)c2)cc1 (stereo not shown) | 10.9 |
| O=C(CC1N=C2c3ccccc3N=C(SCc3ccc(F)cc3)N2C1=O)NCc1ccco1 (stereo not shown) | -73.9 |
| O=C(COC(=O)c1cc(=O)c2ccccc2o1)Nc1ccc2ccccc2c1 | 17.6 |
| Cc1ccc(NC(=O)NCCN2CCCCC2)cc1C | -15.8 |
| CCO[C@@H]1OC(C(=O)N2CCOCC2)=C[C@H](C2CC2)[C@H]1CCCO | 11.6 |
| CC(C(Sc1ccccc1N)c1ccccc1)[N+](=O)[O-] (stereo not shown) | 7.82 |
| Cc1ccc2[nH]c(=O)c(CN(CCCN(C)C)C(=S)NCCc3ccccc3)cc2c1 | -42 |
| Cc1ccc(CNC(=O)c2cc3c(=O)n4ccccc4nc3n(Cc3ccco3)c2=N)cc1 | -75.5 |
| CCN1CCN(C2CCCCC2NS(=O)(=O)c2ccc(Cl)cc2)CC1 (stereo not shown) | -61.8 |
| O=C(c1cccc(Cl)c1)C1CCCN(Cc2ccc(N3CCNC3=O)cc2)C1 (stereo not shown) | -43.7 |
| O=C(CCN1CCN(c2ccccc2)CC1)c1ccc(Br)cc1 | -55.1 |
| CN(C)/C=C1\C(=O)NN=C1C(F)(F)F | 4.44 |
| O=C(COc1ccccc1)N1CCN(C(=O)c2cccc(F)c2)CC1 | -7.92 |
| O=C(Cn1nnc(-c2ccc(Cl)cc2)n1)N1CCN(C(=O)c2ccco2)CC1 | -65 |
| CCOC(=O)c1nn(-c2ccc(Cl)cc2)c(=O)c(C#N)c1C | 5.94 |
| O=C(c1cc(-c2ccncc2)nc2ccccc12)N1CCN(c2ccccn2)CC1 | -63.5 |
| CCc1ccc(NC(=O)CS(=O)CC(=O)NC(C)CCc2ccco2)cc1 (stereo not shown) | 9.65 |
| CN(CC(=O)Nc1ccc(N2CCOCC2)cc1)CC(=O)Nc1cccc(C#N)c1 | -13.9 |
| CC(=O)c1ccc(NC(=O)CS(=O)(=O)c2cn(CC(=O)N3CCOCC3)c3ccccc23)cc1 | -58.6 |
| Nc1cc[n+](CC(=O)c2ccc3c(c2)OCCO3)cc1.[Br-] | -0.154 |
| COC(=O)C1=C(c2ccc(OC(F)(F)F)cc2)C[C@@H]2CC[C@H]1N2C(=O)N1CCC(O)CC1 | -36.2 |

| SMILES | hERG current change (%, negative = inhibition) at 10uM [%] |
| --- | --- |
| Cc1nn(-c2ccccn2)c2c1-c1nc(N)ncc1CC2 | 5.03 |
| COc1ccc(C[C@@H]2CN3C(=NC[C@@H]3C)N2C[C@H](C)NC(=O)CCC2CCCCC2)cc1 | -67.4 |
| O=C(c1cc(COc2ccc(F)c(F)c2)on1)N1CCOCC1 | 5.02 |
| Cc1ccc(S(=O)(=O)N(CC(=O)Nc2cccnc2)c2cccc(Br)c2)cc1 | -11.5 |
| CCc1ccccc1NC(=S)N(CCN1CCCCC1)Cc1ccco1 | -46.7 |
| CCOc1cc2c(cc1OC)C(NC(=O)C(F)(F)F)CC2=O (stereo not shown) | -0.243 |
| Cc1ccc(/C=C/c2nnc(-c3ccc(C)cc3)o2)cc1 | 11.3 |
| Cc1cccc(OCC(=O)NCC(=O)N/N=C/c2ccc(N(C)C)cc2)c1 | 0.0886 |
| Cc1ccc(NS(=O)(=O)c2ccc(Br)s2)nc1 | 23.4 |
| CC1CCN(CC(O)COCCOc2ccc(Br)cc2)CC1.Cl (stereo not shown) | -64.3 |
| CCN(C(=O)CCS(=O)(=O)c1cc2c(cc1Cl)NC(=O)CO2)c1ccccc1 | -21.8 |
| Cc1ccccc1NC(=S)NCC(c1cccnc1)N1CCOCC1 (stereo not shown) | -4.07 |
| COC(=O)c1cccc(C(=O)N2CCC(CO)(CCc3ccccc3)CC2)c1 | -13.6 |
| O=C(CCCSc1nc2ccccc2[nH]1)NCc1ccccc1 | -23.9 |
| CCCC(=O)NNC(=O)Nc1ccccc1 | 19.8 |
| Cc1ccc(-c2nn(-c3ccc(F)cc3)cc2C(=O)N2CCN(C3CCS(=O)(=O)C3)CC2)cc1 (stereo not shown) | -61.6 |
| COc1ccc(Nc2nc(-c3cc4cccc(OC)c4oc3=O)cs2)cc1 | 11.6 |
| COc1cccc(CNS(=O)(=O)c2ccc3c(c2)CC(C)N3C(=O)C2CC2)c1 (stereo not shown) | 18.5 |
| CCOc1cc(C(=O)N2CCC(CC3CC(c4ccc(Cl)cc4)=NO3)(C(=O)NCC3CCCCC3)CC2)cc(OCC)c1OCC (stereo not shown) | 1.25 |
| CC(C)(C)c1ccc(-c2nnc(SCC(=O)c3ccc4c(c3)OCCO4)o2)cc1 | 12.3 |
| Cc1ccc(SCCOCCN2CC(C)OC(C)C2)cc1.Cl (stereo not shown) | -12.4 |
| Cc1nnc(C)c2c(C)n(Cc3ccc4c(c3)OCO4)c(C)c12 | -71.4 |
| CCN1CCN(CCOc2ccccc2OCc2ccccc2)CC1.O=C(O)C(=O)O | -73.2 |
| Cl.c1ccc(COc2ccccc2CNCc2cccnc2)cc1 | -8.89 |
